Screening data (PubChem)
Shown are actives, neighbours in structure and some others; about 1.7% of the full set was active somewhere.
IkB signaling: IkB pathway inhibition in ABC-DLBCL cells; ABC-DLBCL IkBa-CBG/CBR dual luciferase ratio, 4 h; response scale: scaled: untreated 0%, proteasome inhibitor 100%; Potency, µM (doses to about 57.1 µM), inactives show at the top dose IkBa stabilization activation; actives 0.04% (n = 110,000); AID 445; active means well fitted curve in the direction sought with a large enough effect in the signal ratio, not every such curve was filed as active; inconclusive means small, poorly fitted or top-dose-only effect, or a change in a side signal; the % refers to the signal ratio;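 further: the direction sought is a rising ratio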
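Curves were fitted separately to fusion (green), unfused (red) and ratio luminescence, then classed by r2, magnitude and activity. Cells: OCI-Ly3, 4 h compound plus doxycycline at 37C; 10 uM MG-132 defined full response.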
p53ts 32C kill: kills p53ts cells at the permissive temperature. Potency, µM (titrated, usually from 46.1 µM), for the others: at the top dose activity change, negative = cytotoxicity, most hits filed as cytotoxic. H1299-p53A138V at 32C, ATP luminescence viability, 24 h. actives 0.93% (n = 130,000). AID 924;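 further: 0% = DMSO and -100% = full killing by reference compound; nearly all actives have a fitted effect of over 55% in size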
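ATP-content luminescence (ATPlite) read-out after 24 h compound exposure at 32C in H1299-p53A138V cells (600/well). Tested up to 46 uM. Normalized to DMSO (0%) and 100 uM tamoxifen (100% killing); Hill-fit AC50.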
p53ts 39C kill: kills p53ts cells at the nonpermissive temperature | H1299-p53A138V viability at 39C, ATP luminescence, 24 h | Potency, µM (top dose mostly 46.1 µM), without a hit: at the highest dose activity change, negative = cell killing, actives largely listed as cytotoxic | actives 1.5% (n = 130,000) | AID 902; further: on the % scale 0 is the no-effect control and ±100 the full control effect; nearly all actives have a fitted effect of over 55% in size
Imprint erasure: genomic imprint erasure induction; actives 0.02% (n = 110,000); AID 1948; Potency, µM (highest dose often 60.7 µM), without a hit: at the top dose activity change, positive = activation, usual class: activators; mouse ES Peg3-LacZ reporter, beta-gal luminescence, 40 h
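Imprint erasure is scored as LacZ activity from the silenced maternal Peg3 allele in feeder-free female ES cells cultured 40 h with LIF. Luminescence is normalized to in-plate negative controls and fitted to the Hill equation.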
An asterisk follows results filed as active; ? = inconclusive; . = no result shown; ! = not active in a repeat; [ ] = remark or other dose. Unless noted, the call rests on the fitted dose curve; in most records, active means well fitted curve in the direction sought with a large enough effect; inconclusive means small, poorly fitted or top-dose-only effect, or another doubt; inactive means no such curve, though single readings can be large; an effect the other way counts as inactive or inconclusive. Potency means the concentration at half of the fitted maximal effect.

SMILES	IkB signaling	p53ts 32C kill	p53ts 39C kill	Imprint erasure
CCN1CCN(Cc2ccc(NC(=O)Nc3ccccc3OC)cc2)CC1	3%	7.9µM*	10µM*	2%
CCCCOc1ccc(S(=O)(=O)Nc2ccc(-c3ccc(N4CCCCC4)nn3)cc2)cc1	3%	4%	-7%	-6%[10.9 µM]
O=C(c1ccc2c(c1)N(Cc1cccc(Cl)c1)C(=O)c1ccccc1S2(=O)=O)N1CCc2ccccc21	-1%	15%	11%	-25%[10.9 µM]
COc1cc(NS(=O)(=O)c2ccc(C)cc2)c2ncccc2c1	1.3µM*	8%	-21%	-24%
Cc1oc2ncn(C)c(=O)c2c1C(=O)NC(C)c1ccccc1 (centres undefined)	-1%	18%	15%	-10%[10.9 µM]
CC(C)Cc1nn2cc(-c3cccc(Br)c3)nc2s1	?	13µM*	10µM*	-25%[10.9 µM]
Cc1ccc(Cl)cc1N1CCN(C(=O)c2ccc(NC(=O)c3nsc4ccccc34)cc2)CC1	66%	-14%	-24%	-11%[10.9 µM]
O=C(Nc1cccc(Cl)c1)c1cc(-c2ccc3c(c2)OCCO3)on1	?	?	4µM*	-63%[10.9 µM]
CCOc1ccc(OCc2cccc(C(=O)N3CCOCC3)c2)cc1	?	10µM*	13µM*	-99%
CN1CCN(CCNC(=O)c2cnn(-c3cccc(Cl)c3)c2C2CCN(C(=O)OC(C)(C)C)CC2)CC1	-2%	6%	-4%	29%[10.9 µM]
CC(=O)c1sc(Nc2nc3ccc(F)cc3s2)nc1C	?	20µM*	?	-47%
CCOc1ccc2nc(-c3ccccc3)[nH]c2c1	?	6.3µM*	5µM*	-88%
COc1cccc(Cn2c(=O)c(-c3ccc(Cl)cc3)nc3cncnc32)c1	0%[11.4 µM]	-26%	?	-19%
COc1ccc(-c2nc3cnc(N4CCNCC4)nc3n(Cc3cccc(OC)c3)c2=O)cc1	-1%[11.4 µM]	-20%	?	.
CCOc1ccccc1NC(=O)Cn1c(=O)n(-c2ccc(C)c(C)c2)c(=O)c2c(C)c(C(=O)N(C)C)sc21	-1%	-3%	13µM*	25%[10.9 µM]
CN(C)c1ccc(/C=c2\sc3n(c2=O)CCCN=3)cc1	?	13µM*	13µM*	-79%
Cc1ccc2nc(-c3cc(NC(=O)COc4ccc(C)c(C)c4)ccc3Cl)oc2c1	2%	?	13µM*	-16%[10.9 µM]
O=c1c(CCc2ccccc2)nc2cnc(N3CCNCC3)nc2n1Cc1ccc(F)cc1	-3%[11.4 µM]	2%	13µM*	.
CN1CCN(CCC=C2c3ccccc3Sc3ccc(S(=O)(=O)N(C)C)cc32)CC1	-9%	-30%	16µM*!	-31%
Nc1nc(N)c2nc(-c3ccccc3)c(N)nc2n1	?	13µM*!	-7%	-10%
CN(C)S(=O)(=O)c1ccc(NC(=O)c2ccccn2)cc1	2%	13µM*	10µM*	22%
CCNC(=O)c1c(NC(=O)c2nc(S(=O)(=O)CC)ncc2Cl)sc2c1CCCC2	?	?	3.2µM*	-39%[10.9 µM]
Fc1cccc(CSc2nc3ccncc3[nH]2)c1	-4%	5µM*	10µM*	-20%
CCN(CC)c1nn2c(=O)c(C(=O)NCc3ccc(F)cc3)cnc2s1	-5%	-6%	-17%	15%[10.9 µM]
CCOc1ccc(NC(=O)CC2C(=O)N(c3ccccc3)C(=O)N2Cc2cccc(OC)c2)cc1 (centres undefined)	3%	-4%	?	6%[10.9 µM]
SMILES	IkB signaling	p53ts 32C kill	p53ts 39C kill	Imprint erasure
COc1nc(C)ccc1-c1noc(-c2ccco2)n1	-3%	13µM*	13µM*	-67%
CCOc1ccc(NC(=O)c2ccc(N)cc2)cc1	?	13µM*	13µM*	-66%
Cc1nc(C)c(-c2ccc(SCC(=O)Nc3ccc(Cl)c(Cl)c3)nn2)s1	2%	2%	-18%	7%[10.9 µM]
CCN(CC)CCCNC(=O)c1ccc(Cc2nc3ccccc3[nH]2)cc1	.	8%	6%	.
COC(=O)c1nn(-c2ccc(-c3ccccc3)cc2)cc1O	?	7.9µM*	?	-86%
c1nnc(NC2=NCCCCC2)s1	1%	-4%	-8%	-14%
Cc1cccc(NC(=O)c2cc(-c3ccc4c(c3)OCCO4)on2)c1	?	1µM*	1µM*	7%[10.9 µM]
COc1cc(C(=O)NCCc2sc(-c3ccc(C)cc3)nc2C)cc(OC)c1OC	?	7%	-11%	25%[10.9 µM]
COc1cccc(C(=O)Nc2ccc(NC(=O)C(C)(C)C)cn2)c1	2%	4µM*	3.2µM*	-83%
Cc1ccc(OCC(=O)Nc2cccc(-c3nc4ccccc4s3)c2)cc1	?	?	-28%	-50%[10.9 µM]
O=C(CC(=O)Nc1ccccn1)Nc1ccccn1	0%	-7%	5%	8%
COc1ccc2[nH]cc(CCNc3nc(-c4ccc(N(C)C)cc4)nc4ccccc34)c2c1	-7%[11.4 µM]	10µM*	13µM*	-42%
Clc1ccc(C2=Nn3c(nnc3-c3n[nH]c4c3CCC4)SC2)cc1Cl	6%	48%	13µM*	-16%
CCc1ccc(NC(=O)CSc2c(C)cnc3c2c(=O)n(C)c(=O)n3C)cc1	4%	6%	-31%	15%[10.9 µM]
O=C(COc1ccc(Cl)cc1Cl)Nc1ccccn1	?	0.4µM*	0.63µM*	-97%
COc1cc(/C=C(\C#N)c2nc3ccccc3[nH]2)ccc1OCc1cccc(C(F)(F)F)c1	-1%	13µM*	3.2µM*	-26%[10.9 µM]
CCCc1nn2c(=O)cc(COC(=O)c3ccc(NC(=O)CCc4ccccc4)cc3)nc2s1	?	2%	23%	5%[10.9 µM]
COc1cccc(-c2cc(C(=O)Nn3cnnc3)c3ccccc3n2)c1	4%	4µM*	5µM*	-21%
CCCN(CCC)C(=O)CSc1nc2sc3c(c2c(=O)n1-c1ccccc1)CCN(C(C)=O)C3	5%	27%	8%	22%[10.9 µM]
Cc1ccnc(Nc2nc3ccccc3o2)n1	?	5µM*	7.9µM*	-91%
Cc1noc(C)c1C(=O)N1CCC2(CC1)CCN(c1cccc(-c3ccccc3)c1)CC2	7%[11.4 µM]	10%	-7%	.
COc1ccccc1C(=O)OCc1cc(=O)n2nc(C(C)C)sc2n1	5%	-1%	-10%	-11%[10.9 µM]
COc1ccc(N2CCN(S(=O)(=O)c3ccc4c(c3)CC(C)N4C(C)=O)CC2)cc1 (centres undefined)	.	-15%	.	.
